Results published in PubChem BioAssay (EPA / NIEHS).
Active and inactive are the calls of the source. How the source made its calls: active means hit-call score of the fitted dose curve at least 0.9, where 1 is the maximum; inactive means score below 0.9.

Assay: ATG_TGFb_CIS: Attagene CIS-FACTORIAL HepG2 Assay for human Transforming Growth Factor (TGF) (AID 2282967)
Details: HepG2 Attagene CIS TGFb reporter, mRNA transcription; actives raise or lower the signal
Protocol: ATG_CIS is a cell-based, multiplexed-readout assay that uses HepG2, a human liver cell line, with measurements taken at 24 hours after chemical dosing in a 24-well plate.ATG_TGFb_CIS is one of 52 assay component(s) measured or calculated from the ATG_CIS assay. It is designed to make measurements of mRNA induction, a form of inducible reporter, as detected with fluorescence intensity signals by Reverse transcription polymerase chain reaction (RT-PCR) and Capillary electrophoresis technology.Data from the assay component ATG_TGFb_CIS was analyzed into 1 assay endpoint. This assay endpoint, ATG_TGFb_CIS, was analyzed with bidirectional fitting relative to DMSO as the negative control and baseline of activity. Using a type of inducible reporter, measures of mRNA for gain or loss-of-signal activity can be used to understand the reporter gene at the transcription factor-level as they relate to the gene TGFB1. Furthermore, this assay endpoint can be referred to as a primary readout, because this assay has produced multiple assay endpoints where this one serves a reporter gene function. To generalize the intended target to other relatable targets, this assay endpoint is annotated to the growth factor intended target family, where the subfamily is transforming growth factor beta.
Human liver HepG2 cells are transiently transfected with multiple reporter transcription units (MRTUs) in 6-well plates using FuGene 6 reagent (Roche; 3 ml FuGene/1 mg DNA). The MRTU constructs are regulated by a cis-regulating element (promoter). […] A major difference between the CIS and TRANS system is that in CIS activities of endogenous TFs are measured, whereas the TRANS assay evaluates changes in activities of exogenous, chimeric NR-Gal4 proteins. […] At the end of 24 hour incubation, total RNA was isolated using TriZol reagent (Invitrogen). The isolated RNA is then reverse-transcribed using oligo(dT) primer and Mo-MLV reverse transcriptase (Invitrogen) with DNAse I (Ambion) treatment for 30 min. The one-tenth of the produced cDNA was amplified by PCR using Taq DNA polymerase (Invitrogen) and two reporter sequence-specific primers. The PCR products were fluorescently labeled by primer extension with 6-arboxyfluorescein (6-FAM) 5'-labeled reporter sequence-specific primer (2 min at 95 C, 20 s at 68 C and 10 min at 72 C) and these products were digested with 5U of HpaI (New England Biolabs) for 2h at 37 C. The fragments were purified using Qiaquick PCR columns (Qiagen), analyzed on an ABI 3130xL genetic analyzer (Applied Biosystems) with peak positions identified by using a set of X-rhodamine (ROX)-labeled MapMarker1000 molecular weight standards (BioVentures). The raw capillary electrophoresis data was processed using Attagraph software (Attagene).

SMILES	outcome	AC50
CC(C)CCOCc1ccccc1	inactive	–
CCCCC(C=O)CC (stereo not given)	inactive	–
CC1CCC(C(C)(C)S)C(=O)C1 (stereo not given)	inactive	–
C=C[Si](OCCOC)(OCCOC)OCCOC	inactive	–
c1ccc2c(c1)[nH]c1ccccc12	inactive	–
O=S(=O)(O)c1ccc(Nc2nc(Nc3ccc(C=Cc4ccc(Nc5nc(Nc6ccc(S(=O)(=O)O)cc6)nc(N(CCO)CCO)n5)cc4S(=O)(=O)O)c(S(=O)(=O)O)c3)nc(N(CCO)CCO)n2)cc1	inactive	–
CCCCCCCCCCCCCc1ccccc1	inactive	–
CCOC(=O)OC(=O)OCC	inactive	–
COC(OC)(C(=O)c1ccccc1)c1ccccc1	–	138 µM (active)
NC(=O)Nc1ccccc1	inactive	–
CCCCNS(=O)(=O)c1ccc(C)cc1	inactive	–
COC(Cc1ccccc1)OC	inactive	–
CC1=CP(=O)(c2ccccc2)CC1 (stereo not given)	inactive	–
CC(=O)OC1CCCCC1C(C)(C)C (stereo not given)	inactive	–
CCCCOC(=O)CCC(C)=O	inactive	–
O=C1CCCN1C1CCCCC1	inactive	–
CCCCC(CC)COS(=O)(=O)O (stereo not given)	inactive	–
CCCCCC(=O)OCC	inactive	–
COc1cc(C)ccc1O	inactive	–
C=C(C)C(=O)OCCCCCCCCCCCC	inactive	–

SMILES	outcome	AC50
COc1nccnc1CC(C)C	inactive	–
COC(=O)CC(C)CCC=C(C)C (stereo not given)	inactive	–
O=C1CCCCCCCCCCC1	inactive	–
CC(CC=O)CC(C)(C)C (stereo not given)	inactive	–
CCCCOCCOCCOC(C)=O	inactive	–
c1ccc2sc(SSN3CCOCC3)nc2c1	inactive	–
OCCCc1ccccc1	inactive	–
CO[Si](CCCS)(OC)OC	inactive	–
N#CC1(N)CCCCC1	inactive	–
O=C(O)c1ccc2c(c1)C(=O)OC2=O	inactive	–
CC(=O)OC/C=C(/C)CCC=C(C)C	inactive	–
[Cl][Eu]([Cl])[Cl]	inactive	–
Clc1cccnc1	inactive	–
C=Cc1cccc(C)c1	inactive	–
O=C(Cl)c1c(Cl)c(Cl)c(C(=O)Cl)c(Cl)c1Cl	–	0.74 µM (active)
O=C(O[C@@H]1Cc2c(O)cc(O)cc2O[C@@H]1c1cc(O)c(O)c(O)c1)c1cc(O)c(O)c(O)c1	inactive	–
CC(C)(C)C1CCC(=O)CC1	inactive	–
CCCCOC(=O)C(C)CC (stereo not given)	inactive	–
CC(C)(C)NC(=O)[C@H]1CC[C@H]2[C@@H]3CC[C@H]4NC(=O)C=C[C@]4(C)[C@H]3CC[C@]12C	inactive	–
O=C(Oc1ccccc1)c1ccccc1O	inactive	–
